From PubChem
Shiga inhibitor: A qHTS for Small Molecule Inhibitors of Shiga Toxin; 290,000 tested, 9.2% active; Vero cells, Shiga toxin protein synthesis inhibition reporter; AID 2315, 2010; inhibition, % at 38.7 µM; in the data active = inhibition mostly above about 28%, no sharp cut-off; inactive = mostly below about 43%; note: 0% is about no effect
SARS PLpro yeast: qHTS of Yeast-based Assay for SARS-CoV PLP. S. cerevisiae expressing SARS-CoV PLpro, growth rescue. Potency, µM (highest dose often 32.9 µM), for inactives: at the highest dose activity, positive = growth rescue, actives largely listed as activators. 330,000 tested, 0.19% active; calls by dose curve; note: potency is the fitted concentration of half-maximal effect; 0% is about no effect; nearly all actives have a fitted effect of over 55% in size
Pf growth 96h: Primary qHTS for delayed death inhibitors of the malarial parasite plastid, 96 hour incubation | P. falciparum luciferase reporter growth, 96 h | Potency, µM (top dose mostly 28.7 µM), for the others: at the top dose activity change, negative = inhibition, usual class: inhibitors | 320,000 tested, 6.9% active | AID 504834, 2011; note: potency is the fitted concentration of half-maximal effect; % is set by controls: 0 for no effect and ±100 for the full control effect
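Erythrocytes infected with luciferase-expressing P. falciparum were dispensed at 2% hematocrit and 0.05% parasitemia (final), then incubated with compounds 96 hours at 37 C in 5% CO2. Luminescence after detection reagent addition reported growth.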
NS1 function inh: qHTS Assay for Inhibitors of Influenza NS1 Protein Function. 270,000 tested, 0.4% active. Potency, µM (doses to about 46.1 µM), inactives show at the highest dose activity, positive = more growth. AID 2326, 2010; calls by dose curve; note: potency is the fitted concentration of half-maximal effect; actives are rising curves; nearly all actives have a fitted effect of over 50% in size
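Growth recovery, yeast-based: influenza A NS1 expressed in S. cerevisiae causes slow growth, and suppressors are detected by OD600. The parent strain without NS1 is used as positive control.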
Pf growth 48h: Primary qHTS for delayed death inhibitors of the malarial parasite plastid, 48 hour incubation. P. falciparum luciferase growth in erythrocytes, 48 h. Potency, µM (titrated, usually from 28.7 µM), without a hit: at the highest dose activity change, negative = inhibition, usual class: inhibitors. 310,000 tested, 5.9% active; note: potency is the fitted concentration of half-maximal effect; % is set by controls: 0 for no effect and ±100 for the full control effect
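Firefly luciferase activity from engineered P. falciparum reports growth; inhibitors lower the luminescent signal. Cultures contained 2% hematocrit erythrocytes at 0.1% final parasitemia.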
Cycloheximide cs: Cycloheximide Counterscreen for Small Molecule Inhibitors of Shiga Toxin | AID 2314, 2010 | max response, % | 300,000 tested, 12% active | cell reporter, cycloheximide protein synthesis inhibition counterscreen; in the data active = max response mostly above about 13%, no sharp cut-off; inactive = mostly below about 14%; note: read at 38.3 µM for the half of the compounds with a filed dose; 0% is about no effect
* hit, by the source's call; ? = inconclusive; . = no result shown; ! = repeats disagree; [ ] = remark or other dose. This is a sample that favours compounds with a hit; in the whole collection about 21% have one here. Unless noted, calls come from the whole dose curve; as a rule, active = well fitted inhibition curve with a large enough effect; inconclusive = small, poorly fitted or top-dose-only effect, or another doubt; inactive = no such curve, though single readings can be large or run the other way.

SMILES	Shiga inhibitor	SARS PLpro yeast	Pf growth 96h	NS1 function inh	Pf growth 48h	Cycloheximide cs
CC(C)(C)NC(=O)CN(C(=O)C1CSC(=O)C1)c1ccc2c(c1)OCCO2 (stereo not drawn)	33.9*	0.6%	4.1%	5.2%	21.2%	35.8*
CCOc1ccc(C2=NNC(c3cccs3)=Nc3ccc(OCC)cc32)cc1	29.7*	-7.8%	?	5.5%	.	3.8
O=C1c2ccccc2NC(c2ccc(F)cc2)N1Cc1ccccc1 (stereo not drawn)	-6.6	-3.3%	6.2%	-3.2%	?	8.7
COc1ccc(C)cc1S(=O)(=O)N(C)CC(=O)Nc1ccc2c(c1)OCO2	-0.2	-2.7%	?	-12.1%	-10.8%	10.0
C=CCc1ccc(OC(=O)NC2CCCCC2)c(OC)c1	71.4*	-1.4%	-31.2%	-2.0%	38.2%	28.5*
Cc1onc(-c2c(F)cccc2Cl)c1C(=O)OCn1nnc2ccccc2c1=O	8.7	6.9%	-9.5%	-21.8%	7.5%	-2.2
CC(C)CNC(=O)COC(=O)c1cc(S(=O)(=O)N2CCCCC2)ccc1N1CCOCC1	-7.7	3.5%	?	-11.4%	?	5.7
O=C(O)C[C@H](Sc1ccccc1)c1ccccc1	.	.	.	-11.4%	.	.
OC1CCCC1	.	-6.4%	39.7%	.	41.6%	.
COc1ccccc1C1=CC(=O)C[C@H](c2ccc(Cl)cc2)C1	.	0.0%	?	.	7.38µM*	.
COC(=O)[C@@H](NC(=O)N(C1CCCCC1)C1CCCCC1)C(C)C	-9.4	1.0%	1.65µM*	9.5%	-22.1%	-1.4
O=C(Nc1ccc(Br)cc1)c1ccccc1Br	89.8*	-0.5%	8.3%	-25.8%	127.7%	55.3*
O=C(OCC(=O)N1CCCC1=O)c1cc(Cl)ccc1O	.	.	-1.5%	.	18.9%	.
CCCn1nnc(NC(=O)c2ccccc2Cl)n1	46.4	-1.7%	.	-1.1%	86.6%	26.8*
O=C(NC12CC3CC(CC(C3)C1)C2)c1ccc(-c2ccc(Br)cc2)o1	107.8*	-8.2%	?	8.0%	?	68.3*
CCOC(=O)C1=C(C)NC(C)=C(C(=O)OCC)C1C(=O)OCC(=O)NCc1ccc(F)cc1	.	0.6%	.	.	.	.
O=[N+]([O-])c1ccccc1CSc1nnc2ccccn12	53.2*	-1.3%	63.1%	.	110.8%	39.6*
Cc1ccc(N(CC(=O)NCc2ccc3c(c2)OCO3)S(=O)(=O)c2c(C)noc2C)cc1	-11.0	14.7%	18.7%	0.8%	.	1.6
C=CCN(c1ccccc1)S(=O)(=O)c1cccc(C(=O)NC2CCN(Cc3ccccc3)CC2)c1	.	1.2%	11.7µM*	.	10.4µM*	.
Cc1cc2c(NC(=O)Nc3ccccc3)cccc2nn1	19.7	0.6%	13.1µM*	3.0%	?	5.2
CCOC(=O)N1CCC(NC(=O)Cn2ncc3c4ccccc4n(C)c3c2=O)CC1	34.5*	1.9%	1.1%	18.0%	70.9%	22.0*
O=C(NC1CCCC1)C(c1ccncc1)N(C(=O)c1csnn1)c1ccc(F)c(Cl)c1 (stereo not drawn)	-14.1	-21.3%	11.1%	-11.7%	?	3.0
CCc1ccc(C(=O)Cn2ccsc2=N)cc1	90.8*	-9.0%	-18.3%	-50.4%	5.7%	54.3*
COc1ccc(NC(=S)N/C(=N/CS(=O)(=O)c2ccccc2)c2ccccc2)cc1	69.7*	-19.8%	13.9%	-3.3%	208.9%	35.2*
O=C1CN(C(=S)NC(=O)c2ccc(-c3ccccc3)cc2)CCN1	62.1	0.2%	19.6%	-1.1%	20.0%	15.5*
SMILES	Shiga inhibitor	SARS PLpro yeast	Pf growth 96h	NS1 function inh	Pf growth 48h	Cycloheximide cs
O=C1[C@H]2[C@@H](C(=O)N1c1cccc3ccccc13)C1(C(=O)c3ccccc3C1=O)N1CCC[C@@H]21	-8.9	-15.6%	?	-11.1%	?	-3.6
CN(Cc1ccccc1)C(=O)c1ccc(NC(=O)Cc2cccc(NC(=O)C3CCCN(C(=O)C4CCC4)C3)c2)cc1 (stereo not drawn)	.	5.4%	?	.	9.28µM*	.
Nc1ccc(-c2nc3ccccc3s2)cn1	103.6*	-1.8%	291.9%	-44.9%	275.4%	23.5
Clc1ccc(-c2cn(-c3ccccc3)c3[n+]2CCS3)cc1	-2.0	0.9%	33.6%[5.75 µM]	-6.5%	?	-0.7
O=C(COc1ccc(F)cc1F)Nc1cccnc1	14.8	-4.3%	20.9%	4.7%	30.2%	14.4
Cc1ccc(C2=NN3C(C2)c2ccccc2OC32C(=O)Nc3ccccc32)cc1 (stereo not drawn)	77.8*	-22.3%	-19.5%	-3.8%	-33.2%	41.6*
Nc1nc(NCC2CCCO2)nc(Nc2ccc(F)cc2)c1[N+](=O)[O-] (stereo not drawn)	10.9	0.8%	5.86µM*	-15.1%	?	-1.7
CC(C)C(=O)Nc1ccc(N2CCN(c3ccc(F)cc3)CC2)cc1	-1.8	-0.4%	3.1%	.	36.7%	0.1
Cc1cc(C)n(C(C)CC(=O)Nc2ccc3c(c2)OCCO3)n1 (stereo not drawn)	17.7	9.6%	-7.5%	-7.2%	20.2%	27.2
CC(=O)Nc1ccc2oc(C)nc2c1	5.7	-0.7%	5.8%	0.2%	?	-1.0
O=C(NCc1ccc2c(c1)OCO2)c1cc(-c2ccccn2)nc2ccccc12	-10.3	-1.4%	?	.	191.0%	13.7
COc1cc(NC(=O)c2ccc(=O)[nH]n2)cc(OC)c1OC	2.5	1.6%	31.5%	3.3%	9.4%	1.2
N#Cc1ccc(C23CC4(C2)[C@H](CN(Cc2ccc(C(F)(F)F)cc2)[C@@H]4c2ccccc2)C3c2ccc(C(F)(F)F)cc2)cc1 (stereo partly drawn)	-7.5	-1.8%	-18.0%	7.3%	-19.6%	-3.0
C=C(C)COc1ccc(-c2n[nH]c(C)c2-c2ccc(OC)cc2)c(O)c1	-8.0	-32.0%	3.7µM*	-115.1%	?	-4.4
COc1cc(C2C(C(=O)c3ccc(C)o3)=C(O)C(=O)N2CCN2CCOCC2)ccc1OCCC(C)C (stereo not drawn)	10.3	-0.8%	?	-13.3%	?	5.0
O=C(NCCc1ccc(F)cc1)c1ccc(Cl)c(S(=O)(=O)N2CCOCC2)c1	.	-5.8%	11.7µM*	.	9.28µM*	.
COc1ccc(CC(=O)Nc2cccc(SC)c2)cc1	19.2	-14.0%	-2.1%	-35.0%	14.3%	16.6*
COc1ccc(C(C)=O)cc1CSc1nncn1-c1ccccc1	-5.6	-3.4%	?	11.0%	-9.0%	-0.2
Cc1cc(OCC(O)CN2C(C)CCCC2C)ccc1C(C)C (stereo not drawn)	8.2	-2.1%	?	6.7%	9.28µM*	-5.4
Cc1ccc(NC(=S)Nc2ccc(F)cc2)cc1C	27.7	12.4%	0.0%	-6.6%	?	12.5
CCOc1ccc(-c2n[nH]c(=S)o2)cc1	19.0	0.0%	44.6%	.	71.7%	20.5*
O=C(NNc1nc2cc3c(cc2s1)OCCO3)c1ccccc1	145.9*	0.8%	235.0%	3.0%	139.9%	36.1*
Cc1ccccc1-c1nc2ccccc2o1	-3.0	0.5%	6.2%	1.5%	.	10.6
